p53 mut binder – binds human mutant p53 on microarray | small molecule microarray binding, anti-GST fluorescence | calls only | 0.4% of 17,000 active;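 active = compounds whose four printed spots each glow above background more than chance allows, each with a p-value under 7%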
c-Myc SMM – binds human c-Myc on microarray | P01106 | small molecule microarray, His-c-Myc binding, anti-His fluorescence | calls only | 1.5% of 17,000 active | AID 624141;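 active = spot fluorescence over background with P-value below 7% in all four replicate spots, showing protein binding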
NFkB binder – binds human NF-kappa-B p105 on microarray; P19838; Small molecule microarray, anti-His fluorescence binding; calls only; 1.3% of 17,000 active;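 active = spot fluorescence over background significantly raised, with a chance value under 7% in all four replicate spots of the compound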;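 also: probe protein is his-tagged human p50 processed subunit at 1 µg/ml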
Target sequence (P19838 1-433 limits assumed): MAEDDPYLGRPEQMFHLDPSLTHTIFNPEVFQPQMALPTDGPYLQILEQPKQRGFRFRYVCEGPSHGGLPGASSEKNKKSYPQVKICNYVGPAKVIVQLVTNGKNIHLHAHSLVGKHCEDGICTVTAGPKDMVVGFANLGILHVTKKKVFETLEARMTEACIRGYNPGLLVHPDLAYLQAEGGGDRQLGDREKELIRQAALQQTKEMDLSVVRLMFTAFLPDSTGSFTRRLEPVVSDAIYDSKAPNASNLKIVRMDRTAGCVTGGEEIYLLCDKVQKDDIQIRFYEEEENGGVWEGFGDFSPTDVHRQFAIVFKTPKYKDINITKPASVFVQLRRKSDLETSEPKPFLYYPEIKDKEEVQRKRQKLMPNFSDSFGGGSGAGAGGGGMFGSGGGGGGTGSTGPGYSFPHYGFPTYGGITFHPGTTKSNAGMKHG
STAT3 SMM – binders of human STAT3; calls only; AID 624138; P40763; Small molecule microarray, His-STAT3 binding, anti-His fluorescence; 0.2% of 17,000 active;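 active = compounds whose four printed spots each show fluorescence over background unusually high for their array block, chance value under 7%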
Each line names hits and unclear results; the compound was inactive in the other large screens. Hits are enriched below; roughly 2.4% of the tested compounds scored in any of these assays.

C[C@H](CO)N1C[C@H](C)[C@H](CN(C)S(=O)(=O)c2ccccc2)OCCCC[C@H](C)Oc2ccc(N(C)C)cc2C1=O	p53 mut binder active, NFkB binder active
O=C1O[C@H](c2ccccc2)[C@H](c2ccccc2)N2[C@H]1[C@@H](C(=O)N1CCCCCCC1)[C@]1(C(=O)Nc3ccc(C#CC4(O)CCCCCC4)cc31)[C@H]2c1ccc(OCCO)cc1	p53 mut binder active, c-Myc SMM active, NFkB binder active
C[C@H](CO)N1C[C@H](C)[C@@H](CN(C)CC2CCCCC2)OCCCC[C@H](C)Oc2ccc(NC(=O)Nc3cccc4ccccc34)cc2C1=O	NFkB binder active
COc1ccc(C#Cc2ccc3c(c2)[C@]2(C(=O)N3)[C@H](c3ccc(OCCO)cc3)N3[C@H](c4ccccc4)[C@H](c4ccccc4)OC(=O)[C@H]3[C@@H]2C(=O)N2CCc3cc(OC)c(OC)cc3C2)cc1	NFkB binder active
C[C@@H]1CCCCO[C@H](CN(C)C(=O)Nc2cccc3ccccc23)[C@H](C)CN([C@@H](C)CO)C(=O)c2cc(N(C)C)ccc2O1	none
C[C@H](CO)N1C[C@H](C)[C@@H](CN(C)C(=O)CCC(F)(F)F)OCCCC[C@H](C)Oc2ccc(NS(=O)(=O)c3ccc(F)cc3)cc2C1=O	c-Myc SMM active, NFkB binder active
Cc1c(NC(=O)/C(C#N)=C/c2ccc(Cl)cc2)c(=O)n(-c2ccccc2)n1C	none
CC(C)NC(=O)Nc1ccc2c(c1)C(=O)N([C@@H](C)CO)C[C@H](C)[C@@H](CN(C)S(=O)(=O)c1ccccc1)OCCCC[C@@H](C)O2	c-Myc SMM active, NFkB binder active
C[C@H](CO)N1C[C@H](C)[C@@H](CN(C)C)Oc2ccc(NC(=O)Nc3cccc4ccccc34)cc2C1=O	none
C/C=C/C1=C(Cl)C(=O)[C@@H](O)[C@@]1(O)C(=O)OC	NFkB binder active
C[C@@H]1CN([C@H](C)CO)C(=O)Cc2cc(NS(=O)(=O)c3ccc(Cl)cc3)ccc2O[C@H]1CN(C)CC1CCCCC1	c-Myc SMM active
C[C@H](CO)N1C[C@H](C)[C@@H](CN(C)CC2CC2)Oc2c(NC(=O)Nc3ccc(C(F)(F)F)cc3)cccc2C1=O	none
C[C@H](CO)N1C[C@H](C)[C@@H](CN(C)C(=O)CCC(F)(F)F)OCCCC[C@H](C)Oc2ccc(NS(C)(=O)=O)cc2C1=O	c-Myc SMM active, NFkB binder active
Cc1ccc(S(=O)(=O)NC(=O)CSc2nc3ccccc3s2)cc1	c-Myc SMM active
COc1ccc(S(=O)(=O)N(C)C[C@@H]2Oc3c(NS(=O)(=O)c4c(C)noc4C)cccc3C(=O)N([C@@H](C)CO)C[C@@H]2C)cc1	none
COC(=O)C1=C2CC[C@H](CO)NC(=O)N[C@H](Cc3ccccc3)C(=O)NCc3cn(nn3)C[C@@H](Cc3ccccc3)NC(=O)c3oc(c(C(=O)OC)c3C(=O)OC)CC[C@H](CO)NC(=O)N[C@H](Cc3ccccc3)C(=O)NCc3cn(nn3)C[C@@H](Cc3ccccc3)NC(=O)C(=C1C(=O)OC)O2	STAT3 SMM active
CO[C@H]1O[C@H](CO)[C@@H](OC(=O)Nc2ccc3c(c2)OCO3)[C@H](OC(=O)Nc2ccc3c(c2)OCO3)[C@@H]1OC(=O)Nc1ccc2c(c1)OCO2	none
Cc1ccc(S(=O)(=O)N(CC(=O)O)c2ccccc2C)cc1	none
CC(C)=CCc1c(O)cc(O)c2c1OC(c1ccccc1)CC2=O (stereo not given)	none
C=CCOC(=O)[C@H]1[C@@H]2C(=O)O[C@@H](c3ccccc3)[C@@H](c3ccccc3)N2[C@@H](c2ccc(OCCOC(=O)[C@@H]3C[C@@H]4C(=O)N5CCC[C@H]5C(=O)N4[C@@H]3c3ccc(O)cc3)cc2)[C@]12C(=O)Nc1ccccc12	none
COCCOC(=O)N1C(=O)[C@@]2(c3ccccc31)[C@H](C(=O)N1CCN(c3ncccn3)CC1)[C@H]1C(=O)O[C@H](c3ccccc3)[C@H](c3ccccc3)N1[C@@H]2c1ccc(OCCO)cc1	none
C[C@@H]1CN([C@@H](C)CO)C(=O)c2cccc(NC(=O)NC3CCCCC3)c2O[C@@H]1CN(C)C(=O)Nc1ccc(C(F)(F)F)cc1	c-Myc SMM active, NFkB binder active
C[C@H]1CCCCO[C@H](CN(C)C(=O)CCC(F)(F)F)[C@@H](C)CN([C@@H](C)CO)C(=O)c2cc(NS(C)(=O)=O)ccc2O1	c-Myc SMM active, NFkB binder active
C[C@@H]1CN([C@@H](C)CO)C(=O)c2cccc(NC(=O)Nc3ccc(C(F)(F)F)cc3)c2O[C@H]1CN(C)S(=O)(=O)c1cn(C)cn1	c-Myc SMM active, NFkB binder active
C[C@H]1CCCCO[C@@H](CN(C)C(=O)Nc2ccccc2)[C@@H](C)CN([C@@H](C)CO)C(=O)c2cc(NS(=O)(=O)c3ccc(Cl)cc3)ccc2O1	none
C[C@H](CO)N1C[C@H](C)[C@@H](CN(C)C)OCCCC[C@H](C)Oc2ccc(NC(=O)Nc3cccc4ccccc34)cc2C1=O	p53 mut binder active
Cc1ccc(C)c(NC(=O)c2ccc(OCC(=O)Nc3ccccc3C)cc2)c1	none
COc1cc2c(cc1OC)CN(C(=O)[C@@H]1[C@H]3C(=O)O[C@H](c4ccccc4)[C@H](c4ccccc4)N3[C@H](c3ccc(OCCO)cc3)[C@@]13C(=O)Nc1ccc(C#CC4(O)CCCCCC4)cc13)CC2	NFkB binder active
C[C@@H]1CCCCO[C@@H](CN(C)Cc2ccccc2)[C@H](C)CN([C@@H](C)CO)C(=O)c2cc(NC(=O)CCCN(C)C)ccc2O1	none
C[C@H]1CN([C@@H](C)CO)C(=O)c2cccc(NC(=O)NC3CCCCC3)c2O[C@@H]1CN(C)C(=O)Nc1ccc(C(F)(F)F)cc1	c-Myc SMM active, NFkB binder active
C[C@@H]1CN([C@@H](C)CO)C(=O)c2cc(NS(=O)(=O)c3cccs3)ccc2O[C@@H](C)CCCCO[C@@H]1CN(C)C(=O)CCC(F)(F)F	NFkB binder active
C[C@@H]1CCCCO[C@H](CN(C)Cc2ccccc2)[C@H](C)CN([C@@H](C)CO)C(=O)c2cc(N(C)C)ccc2O1	none
C[C@@H]1CC[C@]2(C(=O)O)CC[C@]3(C(=O)O)C(=CCC4[C@@]5(C)CC[C@H](O[C@@H]6O[C@@H](C)[C@H](O[C@@H]7O[C@H](CO)[C@@H](O)[C@H](O)[C@H]7O)[C@@H](O)[C@H]6O)C(C)(C)C5CC[C@]43C)C2[C@H]1C (stereo not given in full)	none
COCCNC(=S)Nc1nc(OC)cc(OC)n1	c-Myc SMM active
C[C@@H]1CN([C@@H](C)CO)C(=O)Cc2cc(NC(=O)c3ccncc3)ccc2O[C@H]1CN(C)CC1CC1	none
CCn1c(SCC(=O)Nc2c(Cl)cc(Cl)cc2Cl)nnc1-c1ccccc1Cl	none
O=C(COc1ccc(F)cc1)Nc1sc2c(c1C(=O)NC1CCS(=O)(=O)C1)CCCC2 (stereo not given)	none
COc1ccc(N(CC(=O)O)S(C)(=O)=O)cc1OC	none
CN(CC(N)=O)S(=O)(=O)c1ccc(F)cc1	none

High-throughput results (PubChem)
